{"source": "PubChem BioAssay (NCI)", "note": "About 83,000 compounds went through this panel and 20% of them were active in at least one assay; those are over-represented in the sample as a whole.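 Cell lines were cultured in 96-well plates, exposed to a single compound concentration, and assessed for percent growth 48 hours later.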 Values without a mark were called inactive. Activity calls are given as the source filed them.", "data": [{"system": "HOP-92 NSCLC", "assay": "NCI-60 one-dose screen, 48 h (100 = growth as untreated, 0 = no growth, -100 = all killed)", "details": "10 µM", "protocol": "Growth inhibition of the HOP-92 human Non-Small Cell Lung tumor cell line is measured as a screen for anti-cancer activity. Cells are grown in 96 well plates and exposed to the test compound for 48 hours. Compounds are tested at a single concentration, which is 10^-5 M for most compounds. The reported endpoint is percent growth (GI% or GIPRCNT), where numbers from 0 - 100% represent growth inhibition, and numbers from -100% - 0 represent cell death. For example, a value of 40 represents 60% growth inhibition. A value of 0 means no net growth occurred over the course of the experiment. A value of -40 indicates 40% of cells at the beginning of the experiment died by the end of the experiment. A value of -100 means all cells are dead at the end of the experiment.\nNCI-60 Human Tumor Cell Lines Screen was performed using the standard one-dose NCI protocol, which is described in more detail at https://dtp.cancer.gov/discovery_development/nci-60/default.htm.\nCompounds with GIPRCNT values below 10 were considered active. Activity score was based on GIPRCNT using the following formula: […]\nScore is 0 for GIPRCNT values of 100 or above, 50 for GIPRCNT values of 0, and 100 for GIPRCNT values of -100.", "values": [{"smiles": "Cc1cc2c(-c3nc4ccccc4n3C)c(O)c(O)cc2c(O)c1-c1c(C)cc2c(-c3nc4ccccc4n3C)c(O)c(O)cc2c1O", "growth": "52.1%"}, {"smiles": "COc1nc(OC)nc(-c2cc(-c3cc(OC)c(OC)c(OC)c3)no2)n1", "growth": "95.4%"}, {"smiles": "CCCCCCCCc1ccc(OCCOCC[N+](C)(C)CC)cc1", "note": "(tested in a mixture with another compound)", "growth": "6.23% (active)"}, {"smiles": "CCCCCCNC(=O)Oc1ccc(/C(=C(/C)Cc2ccc(OC)cc2)c2ccc(OCCN(C)C)cc2)cc1", "growth": "46%"}, {"smiles": "COc1cc2cc3cc4cc(OC)c(OC)cc4c(C)[n+]3cc2cc1OC", "note": "(tested in a mixture with another compound)", "growth": "143%"}, {"smiles": "O=C(Nc1cccc(Cn2c(=O)[nH]c3ccc(Oc4ncccn4)cc3c2=O)c1)c1cccc(F)c1", "growth": "60.9%"}, {"smiles": "CCOC(=O)C1=C(C(F)(F)F)NC(=S)NC1CN1C(=O)c2ccccc2C1=O", "note": "(stereo not given)", "growth": "82.3%"}, {"smiles": "CC(=O)OCC(=O)[C@@]1(O)[C@H](C)C[C@H]2[C@@H]3C=C(C)C4=Cc5c(cnn5-c5ccc(F)cc5)C[C@]4(C)[C@H]3[C@@H](O)C[C@@]21C", "growth": "24.4%"}, {"smiles": "NNC(=S)N1N=C(c2cc3ccccc3o2)CC1c1c[nH]c2ccccc12", "note": "(stereo not given)", "growth": "50.1%"}, {"smiles": "O=C(/C=C\\c1ccc(NCc2ccc(C(=O)O)cc2)cc1)CCl", "growth": "99.7%"}, {"smiles": "CCOC(=O)c1c(C)oc2ncnc(Nc3ccc(NC(=O)Nc4cccc(Cl)c4)cc3)c12", "growth": "50.7%"}, {"smiles": "CCNc1nnc(COc2ccc(CNC(=O)CCCC/C=C/C(C)C)cc2OC)o1", "growth": "98.3%"}, {"smiles": "O=c1c(N=Nc2nccs2)c(-c2ccccc2)[nH]n1-c1nc(-c2ccccc2)cs1", "growth": "-8.96% (active)"}, {"smiles": "O=C(O)c1occ(Cl)c1Cl", "growth": "95.3%"}, {"smiles": "COc1ccc(C(O)(c2ccccc2)C(C(=O)O)c2ccccc2)cc1", "note": "(stereo not given)", "growth": "63%"}, {"smiles": "COc1ccc(CNCCCN2C(=O)c3ccc4c5c(ccc(c35)C2=O)C(=O)N(CCCNCc2ccc(OC)c(OC)c2OC)C4=O)c(OC)c1OC", "growth": "-43.5% (active)"}, {"smiles": "Cc1c(Cc2ccccc2)c(=O)oc2c(C)c(OCc3n[nH]c(=S)o3)ccc12", "growth": "57.8%"}, {"smiles": "CCCC(=O)Nc1ccccc1C(=O)O", "growth": "95.7%"}, {"smiles": "O=C1/C(=C/c2ccc(Cl)cc2)CCC/C1=C\\c1ccc(Cl)cc1", "growth": "74.4%"}, {"smiles": "Cc1nnc(/N=C2\\NC(=O)/C(=C/C=C/c3ccccc3)S2)s1", "growth": "56.9%"}, {"smiles": "N=C(N)c1ccc(-c2ccc(-c3cc(Cl)cc(Cl)c3)s2)cc1", "growth": "-77.1% (active)"}, {"smiles": "COc1ccc(/C=C2\\SC(=O)N(Cc3cc(=O)oc4ccc(OC)cc34)C2=O)cc1", "growth": "86%"}, {"smiles": "COc1ccccc1Nc1nnc(COc2ccc(CNC(=O)CCCC/C=C/C(C)C)cc2OC)o1", "growth": "79.1%"}, {"smiles": "CCOC(=O)c1c(C)oc2ncnc(Nc3ccc(NC(=O)Nc4ccc(CC)cc4)cc3)c12", "growth": "94.3%"}, {"smiles": "O=C(N/N=C/c1cc(Cl)ccc1O)C(=O)N/N=C/c1cc(Cl)ccc1O", "growth": "51.9%"}, {"smiles": "Cc1[nH]n(C(=S)Nc2nc3cc(Cl)c(F)cc3s2)c(=O)c1N=Nc1ccc(F)c(Cl)c1", "growth": "71.2%"}, {"smiles": "CC1(C)NCCC[C@]2(C)[C@H]3CC=C4[C@@H]5C[C@](C)(COC(=O)c6ccccc6C(=O)O)CC[C@]5(C)CC[C@@]4(C)[C@]3(C)CC[C@@H]12", "growth": "54.9%"}, {"smiles": "Cc1nc(NC(=O)NC2CCCCC2)sc1C(=O)NN", "growth": "-17.1% (active)"}, {"smiles": "CCCCCCCCc1ccc(CCC(N)(CO)CO)cc1", "growth": "-5.83% (active)"}, {"smiles": "Nc1cc(N)c2nc(NCCc3ccc(Cl)c(Cl)c3)cnc2c1", "growth": "-54.9% (active)"}, {"smiles": "COc1cc2ncnc(-n3ncc4cc(NC(=O)Nc5ccc(Cl)c(C)c5)ccc43)c2cc1OC", "growth": "93.7%"}, {"smiles": "Nc1ccc(S(=O)(=O)Nc2cc(F)cc(F)c2)cc1", "growth": "99.9%"}, {"smiles": "O=C1C(Cl)=C(Nc2ccc(Nc3ccccc3)c(NC3=C(Cl)C(=O)c4ccccc4C3=O)c2)C(=O)c2ccccc21", "growth": "45.3%"}, {"smiles": "COC(=O)c1ccc2[nH]c(O)c(C(=Nc3ccc(N(C)C(=O)CN4CCN(C)CC4)cc3)c3ccc(CCO)cc3)c2c1", "growth": "66.6%"}, {"smiles": "COc1ccc(Cn2cc3c(c2-c2ccc(OC)cc2)CCc2cnoc2-3)cc1", "growth": "55.2%"}, {"smiles": "CCOC(=O)CCCCCCCCC(=O)OCC", "growth": "98.6%"}, {"smiles": "CCOC(=O)NNc1[nH]c(-c2ccc(OC)cc2)cc1C#N", "growth": "76.4%"}, {"smiles": "CC(=O)Nc1nc(C)c(C(=O)N/N=C/c2cccs2)s1", "growth": "42.6%"}, {"smiles": "N=c1c2c(=O)n3c(nc2nc2sc4ccc(Cl)cc4n12)-c1ccccc1Sc1ccccc1-3", "growth": "6.89% (active)"}, {"smiles": "COc1ccc(OC)c(Cn2cc3c(c2-c2ccccc2)CCc2cnoc2-3)c1", "growth": "59.8%"}]}]}
